Where two headings read alike, the source gives them in different places.
How the values were obtained:
SIK3 = details: read-out: apparent Kd, n = 1
SLK = details: read-out: apparent Kd, n = 1

Lestaurtinib was tested, and the potency estimated from few doses (SIK3; compound concentrations:100 nM and 1000 nM (sheet 'Lestaurtinib' of Supplementary Table 1),run:Lestaurtinib_02624_R1,Plate:MR020) was 1910 nM, the potency estimated from few doses (SIK3; compound concentrations:100 nM and 1000 nM (sheet 'Lestaurtinib' of Supplementary Table 1),run:Lestaurtinib_02724_R1,Plate:MR021) was 1300 nM and the potency estimated from few doses (SIK3; compound concentrations:100 nM and 1000 nM (sheet 'Lestaurtinib' of Supplementary Table 1),run:Lestaurtinib_02724_R2,Plate:MR021) was 1320 nM. It also gave a potency estimated from few doses (SIK3; compound concentrations:100 nM and 1000 nM (sheet 'Lestaurtinib' of Supplementary Table 1),run:Lestaurtinib_02724_R3,Plate:MR021) of 1350 nM, a potency estimated from few doses (SIK3; compound concentrations:100 nM and 1000 nM (sheet 'Lestaurtinib' of Supplementary Table 1),run:Lestaurtinib_02741_R2,Plate:MR023) of 1300 nM and a potency estimated from few doses (SIK3; compound concentrations:100 nM and 1000 nM (sheet 'Lestaurtinib' of Supplementary Table 1),run:Lestaurtinib_02748_R1,Plate:MR024) of 1410 nM. It also gave a potency estimated from few doses (SIK3; compound concentrations:100 nM and 1000 nM (sheet 'Lestaurtinib' of Supplementary Table 1),run:Lestaurtinib_02748_R2,Plate:MR024) of 1490 nM, a potency estimated from few doses (SIK3; compound concentrations:100 nM and 1000 nM (sheet 'Lestaurtinib' of Supplementary Table 1),run:Lestaurtinib_02752_R1,Plate:MR025) of 1430 nM and a potency estimated from few doses (SIK3; compound concentrations:100 nM and 1000 nM (sheet 'Lestaurtinib' of Supplementary Table 1),run:Lestaurtinib_02752_R2,Plate:MR025) of 1720 nM. The potency estimated from few doses (SIK3; compound concentrations:100 nM and 1000 nM (sheet 'Lestaurtinib' of Supplementary Table 1),run:Lestaurtinib_02765_R2,Plate:MR026) was 1360 nM, the potency estimated from few doses (SIK3; compound concentrations:100 nM and 1000 nM (sheet 'Lestaurtinib' of Supplementary Table 1),run:Lestaurtinib_02766_R1,Plate:MR027) was 1130 nM and the potency estimated from few doses (SIK3; compound concentrations:100 nM and 1000 nM (sheet 'Lestaurtinib' of Supplementary Table 1),run:Lestaurtinib_02768_R3,Plate:MR028) was 1510 nM. The potency estimated from few doses (SIK3; compound concentrations:100 nM and 1000 nM (sheet 'Lestaurtinib' of Supplementary Table 1),run:Lestaurtinib_02795_R1,Plate:MR022) was 2150 nM, the potency estimated from few doses (SIK3; compound concentrations:100 nM and 1000 nM (sheet 'Lestaurtinib' of Supplementary Table 1),run:Lestaurtinib_02802_R1,Plate:MR029) was 1990 nM and the potency estimated from few doses (SIK3; compound concentrations:100 nM and 1000 nM (sheet 'Lestaurtinib' of Supplementary Table 1),run:Lestaurtinib_02802_R3,Plate:MR029) was 1720 nM. For the same substance, the potency estimated from few doses (SIK3; compound concentrations:100 nM and 1000 nM (sheet 'Lestaurtinib' of Supplementary Table 1),run:Lestaurtinib_02896_R3,Plate:MR030) was 1210 nM, the potency estimated from few doses (SIK3; compound concentrations:100 nM and 1000 nM (sheet 'Lestaurtinib' of Supplementary Table 1),run:Lestaurtinib_03172_R1,Plate:MR031) was 1420 nM and the potency estimated from few doses (SIK3; compound concentrations:100 nM and 1000 nM (sheet 'Lestaurtinib' of Supplementary Table 1),run:Lestaurtinib_03172_R2,Plate:MR031) was 1540 nM. The potency estimated from few doses (SIK3; compound concentrations:100 nM and 1000 nM (sheet 'Lestaurtinib' of Supplementary Table 1),run:Lestaurtinib_03172_R3,Plate:MR031) was 1130 nM, the potency estimated from few doses (SIK3; compound concentrations:100 nM and 1000 nM (sheet 'Lestaurtinib' of Supplementary Table 1),run:Lestaurtinib_03252_R1,Plate:MR032) was 1350 nM and the potency estimated from few doses (SIK3; compound concentrations:100 nM and 1000 nM (sheet 'Lestaurtinib' of Supplementary Table 1),run:Lestaurtinib_03252_R2,Plate:MR032) was 1130 nM. For the same substance, the potency estimated from few doses (SIK3; compound concentrations:100 nM and 1000 nM (sheet 'Lestaurtinib' of Supplementary Table 1),run:Lestaurtinib_03260_R2,Plate:MR033) was 1420 nM, the potency estimated from few doses (SLK; compound concentrations:100 nM and 1000 nM (sheet 'Lestaurtinib' of Supplementary Table 1),run:Lestaurtinib_02339_R2,Plate:MR001) was 859 nM and the potency estimated from few doses (SLK; compound concentrations:100 nM and 1000 nM (sheet 'Lestaurtinib' of Supplementary Table 1),run:Lestaurtinib_02364_R2,Plate:MR002) was 1540 nM. It also gave a potency estimated from few doses (SLK; compound concentrations:100 nM and 1000 nM (sheet 'Lestaurtinib' of Supplementary Table 1),run:Lestaurtinib_02364_R3,Plate:MR002) of 1370 nM, a potency estimated from few doses (SLK; compound concentrations:100 nM and 1000 nM (sheet 'Lestaurtinib' of Supplementary Table 1),run:Lestaurtinib_02367_R1,Plate:MR003) of 1350 nM and a potency estimated from few doses (SLK; compound concentrations:100 nM and 1000 nM (sheet 'Lestaurtinib' of Supplementary Table 1),run:Lestaurtinib_02367_R2,Plate:MR003) of 1300 nM. The potency estimated from few doses (SLK; compound concentrations:100 nM and 1000 nM (sheet 'Lestaurtinib' of Supplementary Table 1),run:Lestaurtinib_02367_R3,Plate:MR003) was 1530 nM, the potency estimated from few doses (SLK; compound concentrations:100 nM and 1000 nM (sheet 'Lestaurtinib' of Supplementary Table 1),run:Lestaurtinib_02381_R3,Plate:MR004) was 1210 nM and the potency estimated from few doses (SLK; compound concentrations:100 nM and 1000 nM (sheet 'Lestaurtinib' of Supplementary Table 1),run:Lestaurtinib_02407_R2,Plate:MR005) was 1670 nM. It also gave a potency estimated from few doses (SLK; compound concentrations:100 nM and 1000 nM (sheet 'Lestaurtinib' of Supplementary Table 1),run:Lestaurtinib_02422_R1,Plate:MR006) of 1150 nM, a potency estimated from few doses (SLK; compound concentrations:100 nM and 1000 nM (sheet 'Lestaurtinib' of Supplementary Table 1),run:Lestaurtinib_02422_R3,Plate:MR006) of 1360 nM and a potency estimated from few doses (SLK; compound concentrations:100 nM and 1000 nM (sheet 'Lestaurtinib' of Supplementary Table 1),run:Lestaurtinib_02438_R2,Plate:MR008) of 1420 nM. For the same substance, the potency estimated from few doses (SLK; compound concentrations:100 nM and 1000 nM (sheet 'Lestaurtinib' of Supplementary Table 1),run:Lestaurtinib_02443_R3,Plate:MR009) was 992 nM, the potency estimated from few doses (SLK; compound concentrations:100 nM and 1000 nM (sheet 'Lestaurtinib' of Supplementary Table 1),run:Lestaurtinib_02482_R3,Plate:MR011) was 1420 nM and the potency estimated from few doses (SLK; compound concentrations:100 nM and 1000 nM (sheet 'Lestaurtinib' of Supplementary Table 1),run:Lestaurtinib_02496_R2,Plate:MR013) was 1310 nM. It also gave a potency estimated from few doses (SLK; compound concentrations:100 nM and 1000 nM (sheet 'Lestaurtinib' of Supplementary Table 1),run:Lestaurtinib_02496_R3,Plate:MR013) of 1620 nM, a potency estimated from few doses (SLK; compound concentrations:100 nM and 1000 nM (sheet 'Lestaurtinib' of Supplementary Table 1),run:Lestaurtinib_02566_R3,Plate:MR014) of 1130 nM and a potency estimated from few doses (SLK; compound concentrations:100 nM and 1000 nM (sheet 'Lestaurtinib' of Supplementary Table 1),run:Lestaurtinib_02572_R3,Plate:MR015) of 1790 nM. It also gave a potency estimated from few doses (SLK; compound concentrations:100 nM and 1000 nM (sheet 'Lestaurtinib' of Supplementary Table 1),run:Lestaurtinib_02577_R2,Plate:MR016) of 1320 nM, a potency estimated from few doses (SLK; compound concentrations:100 nM and 1000 nM (sheet 'Lestaurtinib' of Supplementary Table 1),run:Lestaurtinib_02577_R3,Plate:MR016) of 997 nM and a potency estimated from few doses (SLK; compound concentrations:100 nM and 1000 nM (sheet 'Lestaurtinib' of Supplementary Table 1),run:Lestaurtinib_02584_R2,Plate:MR017) of 1320 nM. It also gave a potency estimated from few doses (SLK; compound concentrations:100 nM and 1000 nM (sheet 'Lestaurtinib' of Supplementary Table 1),run:Lestaurtinib_02584_R3,Plate:MR017) of 1580 nM.

From PMC11062922 (Nature Chemical Biology, 2023)
